Measurements: PubChem BioAssay (Tox21)
Inconclusive results are not listed. Where a call stands in place of a potency, no number is given. Activity calls are given as the source filed them. Unless noted, calls come from the whole dose curve; as a rule, active = well fitted cell-killing curve with a large enough effect in the repeat runs; inconclusive = weak or mixed curves, or effect the other way; inactive = no such curve, though single readings can be large or run the other way.

target: Vitamin D3 receptor (Homo sapiens) (UniProt P11473); assay: qHTS assay to identify small molecule agonists of the vitamin D receptor (VDR) signaling pathway (AID 743222; calls by dose curve); settings: HEK293T VDR-UAS-bla, beta-lactamase FRET ratio, 16 h; series mostly up to 63.5 µM
Sequence (P11473 whole entry, looked up): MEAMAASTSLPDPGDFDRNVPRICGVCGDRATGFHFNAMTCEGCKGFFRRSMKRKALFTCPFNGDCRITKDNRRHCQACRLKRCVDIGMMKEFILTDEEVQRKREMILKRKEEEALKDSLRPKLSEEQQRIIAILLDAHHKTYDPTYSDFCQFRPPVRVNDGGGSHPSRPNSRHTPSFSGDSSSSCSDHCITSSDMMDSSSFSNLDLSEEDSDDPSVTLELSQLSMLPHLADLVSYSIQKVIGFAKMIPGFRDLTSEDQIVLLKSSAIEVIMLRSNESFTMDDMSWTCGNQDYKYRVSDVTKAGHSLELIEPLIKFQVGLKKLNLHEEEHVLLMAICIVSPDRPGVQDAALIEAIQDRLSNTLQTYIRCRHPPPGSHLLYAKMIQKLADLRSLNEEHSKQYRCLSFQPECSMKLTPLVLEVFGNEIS
Method in brief: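 In VDR-bla cells, compound-induced beta-lactamase expression is quantified by FRET substrate fluorescence. Treatment lasts 16 h at 37C; substrate develops 2 h at room temperature.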

Structure (SMILES)	outcome
C#CC(C)N(C)C(=O)Nc1ccc(Cl)cc1 (centres undefined)	inactive
CC(=O)c1ccc2c(c1)Cc1ccccc1-2	inactive
COc1nccnc1NS(=O)(=O)c1ccc(N)cc1	inactive
BrCCCCCBr	inactive
c1ccc2c(c1)ccc1c3ccccc3ccc21	inactive
CCC(C=O)CC	inactive
O=C1c2ccccc2C(=O)N1CCl	inactive
CCOC(=O)CC(=O)c1ccccc1	inactive
O=C(O)c1ccc(Cl)cc1Cl	inactive
CN(C)c1ccc(C=O)cc1	inactive
C[C@@H](Oc1ccc(CNC(=O)c2cccnc2Oc2ccc3c(c2)OCO3)c(F)c1)C(=O)O	inactive
N[C@@H](COP(=O)(O)O)C(=O)O	inactive
CCCCCCCC/C=C\CCCCCCCC(=O)OCCCC	inactive
Cc1ccsc1/C=C/C1=NCCCN1C	inactive
CNC(=O)[C@H]1O[C@@H](n2cnc3c(NCc4cc(Cl)ccc4OCc4cc(C)no4)ncnc32)[C@H](O)[C@@H]1N	inactive
O=C(O)CCSSCCC(=O)O	inactive
COc1ccc(-c2cc(=O)c3c(O)cc(O[C@@H]4O[C@H](CO[C@@H]5O[C@@H](C)[C@H](O)[C@@H](O)[C@H]5O)[C@@H](O)[C@H](O)[C@H]4O)cc3o2)cc1O	inactive
O=C(CS(=O)Cc1ccco1)NC/C=C\COc1cc(CN2CCCCC2)ccn1 (centres undefined)	inactive
COc1cc(N)ccc1C	inactive
COc1ccc(S(=O)(=O)N2c3ccc(Cl)cc3[C@@](O)(c3ccccc3Cl)[C@H]2C(=O)N2CCC[C@@H]2C(N)=O)cc1OC	inactive
Cc1ccc2c(c1)OCC(=O)CO2	inactive
Cc1nc2n(c(=O)c1CCN1CCC(c3noc4cc(F)ccc34)CC1)CCC[C@H]2O	inactive
CC(CN)CC(C)(C)CCN (centres undefined)	inactive
COC(=O)c1ccccc1C(=O)c1ccc(OCCN2CCCCC2)cc1	inactive
CCCCOC(=O)c1ccccc1	inactive

target: Vitamin D3 receptor (Homo sapiens) (UniProt P11473); assay: qHTS assay to identify small molecule antagonists of the vitamin D receptor (VDR) signaling pathway (AID 743223; active = well fitted inhibition curve with a large enough effect in the signal ratio in the repeat runs, not every such curve was filed as active; the % refers to the signal ratio); settings: VDR-UAS-bla HEK293T, beta-lactamase FRET ratio, 16 h; series mostly up to 61 µM
Method in brief: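 Antagonist mode: compound added to VDR-bla cells alongside agonist 1alpha,25-dihydroxyvitamin D3 (3 nM final), incubation 16 h at 37C. Read-out is LiveBLAzer FRET fluorescence, 2 h at room temperature.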

Structure (SMILES)	outcome
BrCCCCCBr	inactive
c1ccc2c(c1)ccc1c3ccccc3ccc21	inactive
CCC(C=O)CC	inactive
CCOC(=O)CC(=O)c1ccccc1	inactive
O=C(O)c1ccc(Cl)cc1Cl	inactive
CC(=C(CCOC(=O)C(C)C)SSC(CCOC(=O)C(C)C)=C(C)N(C=O)Cc1cnc(C)nc1N)N(C=O)Cc1cnc(C)nc1N	inactive
C[C@@H](Oc1ccc(CNC(=O)c2cccnc2Oc2ccc3c(c2)OCO3)c(F)c1)C(=O)O	inactive
O=C(NCCN1CCOCC1)c1ccc(Cl)cc1	inactive
Cc1ccsc1/C=C/C1=NCCCN1C	inactive
CNC(=O)[C@H]1O[C@@H](n2cnc3c(NCc4cc(Cl)ccc4OCc4cc(C)no4)ncnc32)[C@H](O)[C@@H]1N	inactive
O=C(O)CCSSCCC(=O)O	inactive
COc1ccc(-c2cc(=O)c3c(O)cc(O[C@@H]4O[C@H](CO[C@@H]5O[C@@H](C)[C@H](O)[C@@H](O)[C@H]5O)[C@@H](O)[C@H](O)[C@H]4O)cc3o2)cc1O	inactive
NNc1nnc(NN)c2ccccc12	inactive
COc1cc(N)ccc1C	inactive
COc1ccc(S(=O)(=O)N2c3ccc(Cl)cc3[C@@](O)(c3ccccc3Cl)[C@H]2C(=O)N2CCC[C@@H]2C(N)=O)cc1OC	inactive
Cc1nc2n(c(=O)c1CCN1CCC(c3noc4cc(F)ccc34)CC1)CCC[C@H]2O	inactive
COC(=O)c1ccccc1C(=O)c1ccc(OCCN2CCCCC2)cc1	inactive
Nc1nnc(-c2cccc(Cl)c2Cl)c(N)n1	inactive
CCCCOC(=O)c1ccccc1	inactive

system: not listed separately; assay: qHTS assay to identify small molecule agonists of the vitamin D receptor (VDR) signaling pathway - cell viability counter screen (AID 743224); settings: VDR-bla HEK293T viability, CellTiter-Glo luminescence, 16 h; series mostly up to 62.6 µM; note: nearly all actives have a fitted effect of over 50% in size
Method in brief: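 Plated VDR-bla cells (4 h, 37C) received compound, incubated 16 h, then LiveBLAzer substrate 2 h RT; CellTiter-Glo added afterwards, luminescence read at 30 min.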

Structure (SMILES)	Potency
CC(C)(C)OC(=O)c1ccc(O)cc1	inactive
CCN(C)C(=O)Oc1cccc([C@H](C)N(C)C)c1	inactive
CC(=O)c1ccc2c(c1)Cc1ccccc1-2	inactive
CCN1CCc2nc(N)oc2CC1	inactive
COc1nccnc1NS(=O)(=O)c1ccc(N)cc1	inactive
CCC(C=O)CC	inactive
O=C1c2ccccc2C(=O)N1CCl	inactive
CN(C)CCOCCO	inactive
CCOC(=O)CC(=O)c1ccccc1	inactive
O=C(O)c1ccc(Cl)cc1Cl	inactive
CN(C)c1ccc(C=O)cc1	inactive
CCOc1cc(NC(C)=O)ccc1C(=O)OC	inactive
CC(=C(CCOC(=O)C(C)C)SSC(CCOC(=O)C(C)C)=C(C)N(C=O)Cc1cnc(C)nc1N)N(C=O)Cc1cnc(C)nc1N	inactive
C[C@@H](Oc1ccc(CNC(=O)c2cccnc2Oc2ccc3c(c2)OCO3)c(F)c1)C(=O)O	inactive
O=C(NCCN1CCOCC1)c1ccc(Cl)cc1	inactive
N[C@@H](COP(=O)(O)O)C(=O)O	inactive
CCCCCCCC/C=C\CCCCCCCC(=O)OCCCC	inactive
Cc1ccsc1/C=C/C1=NCCCN1C	inactive
O=C(O)CCSSCCC(=O)O	inactive
COc1ccc(-c2cc(=O)c3c(O)cc(O[C@@H]4O[C@H](CO[C@@H]5O[C@@H](C)[C@H](O)[C@@H](O)[C@H]5O)[C@@H](O)[C@H](O)[C@H]4O)cc3o2)cc1O	inactive
NNc1nnc(NN)c2ccccc12	inactive
O=C(CS(=O)Cc1ccco1)NC/C=C\COc1cc(CN2CCCCC2)ccn1 (centres undefined)	inactive
COc1ccc(S(=O)(=O)N2c3ccc(Cl)cc3[C@@](O)(c3ccccc3Cl)[C@H]2C(=O)N2CCC[C@@H]2C(N)=O)cc1OC	inactive
Cc1ccc2c(c1)OCC(=O)CO2	inactive
Cc1nc2n(c(=O)c1CCN1CCC(c3noc4cc(F)ccc34)CC1)CCC[C@H]2O	inactive
CC(CN)CC(C)(C)CCN (centres undefined)	inactive
COC(=O)c1ccccc1C(=O)c1ccc(OCCN2CCCCC2)cc1	inactive
Nc1nnc(-c2cccc(Cl)c2Cl)c(N)n1	inactive
O=C1c2ccccc2C(=O)C1c1ccccc1	inactive
CCCCOC(=O)c1ccccc1	inactive
